According to PubChem BioAssay AID1159580 (chemical genetic matrix, 2015):
The campaign covered roughly 5,500 compounds. About 2,000 (36%) were called active. Another 18% or so got no clear call; they are omitted. Rule as the data show it: active = normalized growth mostly below about 0.91 (no sharp cut-off); inconclusive = no clear call, values can overlap the other calls; inactive = mostly above about 0.92. The list shows a part of the results.

Experiment: chemical genetic growth profiling, strain panel (AID 1159580);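 also: tested at 20 µM; growth read once vehicle control cultures reached saturation at 30 °C; 1 = growth at the plate median or of vehicle wells; lower values mean less growth of the strain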
Conditions: growth OD

Measured: normalized growth

CC(C)(S)[C@@H](N)C(=O)O
inactive: S. cerevisiae deletion strains, locus YJR043C, strain POL32, stronger effect = lower value 1 | S. cerevisiae deletion strains, locus YJR066W, strain TOR1, stronger effect = lower value 0.952 | S. cerevisiae deletion strains, locus YKL009W, strain mrt4, stronger effect = lower value 0.988 | S. cerevisiae deletion strains, locus YKL068W, stronger effect = lower value 0.995 | S. cerevisiae deletion strains, locus YKL085W, strain MDH1 (second series), stronger effect = lower value 0.993 | S. cerevisiae deletion strains, locus YKL085W, strain MDH1, stronger effect = lower value 0.993 | S. cerevisiae deletion strains, locus YKL160W, strain elf1, stronger effect = lower value 1.03 | S. cerevisiae deletion strains, locus YKL190W, strain CNB1, stronger effect = lower value 0.999 | S. cerevisiae deletion strains, locus YKR001C, strain vps1, stronger effect = lower value 0.988 | S. cerevisiae deletion strains, locus YKR026C, strain gcn3, stronger effect = lower value 0.994 | S. cerevisiae deletion strains, locus YKR091W, strain srl3, stronger effect = lower value 1 | S. cerevisiae deletion strains, locus YLL001W, strain dnm1, stronger effect = lower value 1.02 | S. cerevisiae deletion strains, locus YLL026W, stronger effect = lower value 1.01 | S. cerevisiae deletion strains, locus YLL041C, strain sdh2, stronger effect = lower value 1 | S. cerevisiae deletion strains, locus YLR027C, strain aat2, stronger effect = lower value 0.995 | S. cerevisiae deletion strains, locus YLR039C, strain RIC1, stronger effect = lower value 1.02 | S. cerevisiae deletion strains, locus YLR058C, strain SHM2, stronger effect = lower value 1.01 | S. cerevisiae deletion strains, locus YLR102C, strain apc9, stronger effect = lower value 0.992 | S. cerevisiae deletion strains, locus YLR113W, strain HOG1, stronger effect = lower value 0.99 | S. cerevisiae deletion strains, locus YLR221C, strain rsa3, stronger effect = lower value 1 | S. cerevisiae deletion strains, locus YLR258W, strain gsy2, stronger effect = lower value 1 | S. cerevisiae deletion strains, locus YLR262C, strain YPT6 (second series), stronger effect = lower value 1.02 | S. cerevisiae deletion strains, locus YLR262C, strain YPT6, stronger effect = lower value 1 | S. cerevisiae deletion strains, locus YLR268W, strain sec22, stronger effect = lower value 0.969 | S. cerevisiae deletion strains, locus YLR320W, strain mms22, stronger effect = lower value 1.04 | S. cerevisiae deletion strains, locus YLR330W, strain CHS5, stronger effect = lower value 1.01 | S. cerevisiae deletion strains, locus YLR342W, strain FKS1 (second series), stronger effect = lower value 1.03 | S. cerevisiae deletion strains, locus YLR342W, strain FKS1, stronger effect = lower value 1.01 | S. cerevisiae deletion strains, locus YLR357W, strain rsc2, stronger effect = lower value 1 | S. cerevisiae deletion strains, locus YLR370C, strain arc18, stronger effect = lower value 1 | S. cerevisiae deletion strains, locus YLR371W, strain rom2, stronger effect = lower value 0.994 | S. cerevisiae deletion strains, locus YLR384C, strain iki3, stronger effect = lower value 0.993 | S. cerevisiae deletion strains, locus YLR418C, strain cdc73, stronger effect = lower value 0.98 | S. cerevisiae deletion strains, locus YML016C, strain PPZ1, stronger effect = lower value 1.02 | S. cerevisiae deletion strains, locus YML032C, strain rad52, stronger effect = lower value 0.991 | S. cerevisiae deletion strains, locus YML120C, strain ndi1, stronger effect = lower value 0.998 | S. cerevisiae deletion strains, locus YML124C, strain tub3, stronger effect = lower value 0.994 | S. cerevisiae deletion strains, locus YMR058W, strain fet3, stronger effect = lower value 1.01 | S. cerevisiae deletion strains, locus YMR078C, strain ctf18, stronger effect = lower value 0.988 | S. cerevisiae deletion strains, locus YMR125W, strain sto1, stronger effect = lower value 1 | S. cerevisiae deletion strains, locus YMR129W, stronger effect = lower value 0.996 | S. cerevisiae deletion strains, locus YMR205C, strain PFK2, stronger effect = lower value 1.04 | S. cerevisiae deletion strains, locus YMR223W, strain ubp8, stronger effect = lower value 0.999 | S. cerevisiae deletion strains, locus YMR231W, strain pep5, stronger effect = lower value 0.999 | S. cerevisiae deletion strains, locus YMR307W, strain GAS1, stronger effect = lower value 1.01 | S. cerevisiae deletion strains, locus YNL067W, strain RPL9B, stronger effect = lower value 0.993 | S. cerevisiae deletion strains, locus YNL071W, strain lat1, stronger effect = lower value 1 | S. cerevisiae deletion strains, locus YNL183C, strain NPR1, stronger effect = lower value 0.964 | S. cerevisiae deletion strains, locus YNL209W, strain ssb2, stronger effect = lower value 0.997 | S. cerevisiae deletion strains, locus YNL233W, strain BNI4, stronger effect = lower value 1.02 | S. cerevisiae deletion strains, locus YNL248C, strain rpa49, stronger effect = lower value 1 | S. cerevisiae deletion strains, locus YNL250W, strain rad50, stronger effect = lower value 0.985 | S. cerevisiae deletion strains, locus YNL271C, strain bni1, stronger effect = lower value 0.988 | S. cerevisiae deletion strains, locus YNL298W, strain CLA4, stronger effect = lower value 0.991 | S. cerevisiae deletion strains, locus YNL307C, strain MCK1, stronger effect = lower value 0.992 | S. cerevisiae deletion strains, locus YNL322C, strain KRE1 (second series), stronger effect = lower value 1.01 | S. cerevisiae deletion strains, locus YNR049C, strain mso1, stronger effect = lower value 0.997 | S. cerevisiae deletion strains, locus YNR052C, strain pop2, stronger effect = lower value 0.988 | S. cerevisiae deletion strains, locus YOL006C, strain TOP1, stronger effect = lower value 1.08 | S. cerevisiae deletion strains, locus YOL012C, strain htz1 0.654 | S. cerevisiae deletion strains, locus YOL147C, strain pex11, stronger effect = lower value 0.984 | S. cerevisiae deletion strains, locus YOR001W, strain rrp6, stronger effect = lower value 0.989 | S. cerevisiae deletion strains, locus YOR061W, strain CKA2, stronger effect = lower value 1.01 | S. cerevisiae deletion strains, locus YOR069W, strain VPS5, stronger effect = lower value 1 | S. cerevisiae deletion strains, locus YOR070C, strain gyp1, stronger effect = lower value 1.01 | S. cerevisiae deletion strains, locus YOR080W, strain dia2, stronger effect = lower value 1 | S. cerevisiae deletion strains, locus YOR083W, strain WHI5, stronger effect = lower value 1.04 | S. cerevisiae deletion strains, locus YOR106W, strain vam3, stronger effect = lower value 1.03 | S. cerevisiae deletion strains, locus YOR136W, strain idh2, stronger effect = lower value 0.994 | S. cerevisiae deletion strains, locus YOR144C, strain elg1, stronger effect = lower value 0.992 | S. cerevisiae deletion strains, locus YOR184W, strain ser1, stronger effect = lower value 1.01 | S. cerevisiae deletion strains, locus YOR231W, strain MKK1, stronger effect = lower value 1.01 | S. cerevisiae deletion strains, locus YOR265W, strain rbl2, stronger effect = lower value 1 | S. cerevisiae deletion strains, locus YOR270C, strain vph1, stronger effect = lower value 0.989 | S. cerevisiae deletion strains, locus YOR290C, strain snf2, stronger effect = lower value 1.04 | S. cerevisiae deletion strains, locus YOR316C, strain cot1, stronger effect = lower value 0.993 | S. cerevisiae deletion strains, locus YPL051W, strain arl3, stronger effect = lower value 1.02 | S. cerevisiae deletion strains, locus YPL078C, strain atp4, stronger effect = lower value 1.01 | S. cerevisiae deletion strains, locus YPL106C, strain sse1, stronger effect = lower value 1.03 | S. cerevisiae deletion strains, locus YPL240C, strain hsp82, stronger effect = lower value 0.988 | S. cerevisiae deletion strains, locus YPL241C, strain CIN2, stronger effect = lower value 1.01 | S. cerevisiae deletion strains, locus YPL256C, strain CLN2, stronger effect = lower value 0.986 | S. cerevisiae deletion strains, locus YPR119W, strain clb2, stronger effect = lower value 1 | S. cerevisiae deletion strains, locus YPR141C, strain kar3, stronger effect = lower value 0.993 | S. cerevisiae deletion strains, locus YPR163C, strain tif3, stronger effect = lower value 0.991 | S. cerevisiae deletion strains, locus YPR167C, strain met16, stronger effect = lower value 0.991 | S. cerevisiae deletion strains, strain wtn01, stronger effect = lower value 0.976 | S. cerevisiae strains, strain wild type, stronger effect = lower value 1.01
